# Assay outcomes deposited in PubChem by several laboratories.
# A1 inh: caspase 3/7 activation in MEF A1-2A-BIM cells, primary screen, A1 inhibitor project, cell-based, luminescence, HTS; caspase activation, % (test concentration not listed); 330,000 tested, 0.066% active; AID 2462, 2010; Caspase-Glo 3/7 luminescence, 3 h; percent of clofoctol response, vehicle zero;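 active = over half of replicate activation scores above 10%, or exactly half above 10 with the replicate mean above 10; inconclusive = replicate mean below 10 yet half the replicates above 10; inactive = over half of replicates below 10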
# Beta apoptosis: inhibitors of cytokine-induced beta cell apoptosis, primary screen, luminescence. INS-1E cytokine-induced death, ATP luminescence, 48 h; percent of positive-control rescue, neutral wells zero. 300,000 tested, 0.8% active. protection from apoptosis, % (test concentration not listed);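 active = Every replicate reaches about 75%, or at least half do and their mean reaches it too, limit read from the data; inconclusive = At least half of replicates reach the limit but their mean does not; inactive = Under half of replicates reach the limit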;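 also: 0% = cytokine-treated negative control wells and 100% = positive control rescue; higher means more ATP so stronger rescue from cytokine killing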
# CSC inhib: cancer stem cell viability inhibitors, primary screen, luminescence. cancer stem cell-like cells viability. inhibition, % at 7.5 µM. 300,000 tested, 1.1% active. AID 2717, 2010; in the data active = inhibition above about 75%; inconclusive = no clear call, values can overlap the other calls; tested in HMLE shEcad cells
# Mdm2 MdmX PPI: inhibitors of human Mdm2-MdmX association, primary screen, cell-based, luminescence, split luciferase, SaOS-2, uHTS; Protein Mdm4 (Homo sapiens) + E3 ubiquitin-protein ligase Mdm2 (Homo sapiens), …; SaOS-2 split-luciferase Mdm2/MdmX complementation; inhibition, % at 8 µM; 330,000 tested, 3% active; AID 485346, 2010;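 active = inhibition of at least 50% at 8 µM in the primary screen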
# Target sequence (O15151 whole entry, looked up): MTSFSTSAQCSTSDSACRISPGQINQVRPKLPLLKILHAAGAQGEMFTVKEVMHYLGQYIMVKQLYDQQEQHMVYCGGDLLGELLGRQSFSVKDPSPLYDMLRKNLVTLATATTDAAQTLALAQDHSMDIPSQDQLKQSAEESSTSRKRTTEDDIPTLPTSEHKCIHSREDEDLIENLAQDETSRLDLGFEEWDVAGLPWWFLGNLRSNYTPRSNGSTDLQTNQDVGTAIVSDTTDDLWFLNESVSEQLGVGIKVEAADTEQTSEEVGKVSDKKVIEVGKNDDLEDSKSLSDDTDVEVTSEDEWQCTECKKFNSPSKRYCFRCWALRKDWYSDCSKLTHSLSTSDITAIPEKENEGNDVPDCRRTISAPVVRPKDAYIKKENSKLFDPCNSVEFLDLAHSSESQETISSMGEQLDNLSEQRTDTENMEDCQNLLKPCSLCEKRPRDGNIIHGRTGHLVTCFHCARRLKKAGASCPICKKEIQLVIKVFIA
# Target sequence (Q00987 whole entry, looked up): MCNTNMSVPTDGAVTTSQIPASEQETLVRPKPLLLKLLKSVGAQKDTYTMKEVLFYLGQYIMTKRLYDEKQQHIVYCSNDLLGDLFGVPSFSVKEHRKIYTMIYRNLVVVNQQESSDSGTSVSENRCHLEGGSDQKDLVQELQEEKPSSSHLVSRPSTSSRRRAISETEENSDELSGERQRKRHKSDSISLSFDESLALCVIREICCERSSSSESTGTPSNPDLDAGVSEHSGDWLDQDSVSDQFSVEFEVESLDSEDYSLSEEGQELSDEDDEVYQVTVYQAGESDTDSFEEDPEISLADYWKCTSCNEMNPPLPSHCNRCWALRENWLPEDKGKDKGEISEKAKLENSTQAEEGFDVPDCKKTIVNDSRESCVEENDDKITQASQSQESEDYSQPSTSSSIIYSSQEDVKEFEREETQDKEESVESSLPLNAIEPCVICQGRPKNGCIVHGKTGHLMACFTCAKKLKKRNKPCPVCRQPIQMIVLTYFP
# aSyn UTR inh: MLPCN primary screen, SNCA 5' untranslated region; alpha-synuclein 5'UTR reporter, inhibitor activity; inhibition, % (tested at 7.5 µM); 300,000 tested, 0.82% active; AID 1813, 2009; in the data active = inhibition above about 60%; inconclusive = no clear call, values can overlap the other calls;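 also: H4 neuroglioblastoma cells stably carrying SNCA 5'UTR luciferase fusion; 0% = DMSO wells and 100% = positive control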
# Numbers without * were called inactive; ? = inconclusive; · = no result shown. A selection: hits, their analogues and other compounds. The true share with any hit is near 4.1%.
SMILES,A1 inh,Beta apoptosis,CSC inhib,Mdm2 MdmX PPI,aSyn UTR inh
O=C(Nc1ccccc1F)c1ccc(C(=O)c2ccccc2)cc1,2,·,-8,-55,-100
O=C(/C=C/c1ccc(N2CCC(c3ccccc3)=N2)cc1)c1ccccc1,-1,7,92*,-12,-67
COc1ccc(S(=O)(=O)N2CCOCC2)cc1NC(=O)CCNC(=O)c1ccc(Br)cc1,-1,38,70,-17,77*
CCCCC(=O)N1C/C=C\C(c2ccc(OC)cc2)N(Cc2ccc(F)cc2)C(=O)[C@H]1Cc1ccccc1 (stereo partly drawn),0,99*,37,35,36
COc1cc(C(=O)N2CCN(c3cc(Cl)ccc3Cl)CC2)cc(OC)c1OC,1,35,61,50,89*
c1ccc(CSc2ccc(-c3ccccn3)nn2)cc1,-2,87*,86*,8,-56
CCc1ccccc1NC(=O)CCc1c(C)nn(-c2ccc(N3CCOCC3)nn2)c1C,-1,3,-6,-12,4
Cc1ccccc1C(=O)O/N=C(\N)c1cccc([N+](=O)[O-])c1,0,-2,0,26,-275
CCOc1ccc2c(c1)C(C)=CC(C)(C)N2,0,5,-1,15,·
CCN(CC)CCNC(=O)C1(O)c2cc(Br)ccc2NC(=O)N1c1ccccc1 (stereo not drawn),0,-7,3,-17,-4
CCOc1ccc(C(=O)CCC(=O)N2CCN(S(=O)(=O)c3cccc(F)c3)CC2)cc1,-1,0,-16,-23,·
CC(OC(=O)CNC(=O)c1sc2ccccc2c1Cl)C(=O)NC1(C#N)CCCCC1 (stereo not drawn),-1,-2,·,-2,·
COCc1ccc(C(=O)NC2CCCc3c2cnn3-c2cc(C)cc(C)c2)s1 (stereo not drawn),·,·,·,22,4
CCOc1ccc(NC(=O)CNC(=O)c2ccc(OC)cc2)cc1,1,-3,-17,26,5
Cc1cccc(C)c1N=C1SC(CC(=O)Nc2c(C)cccc2C)C(=O)N1CCc1ccccn1 (stereo not drawn),1,-3,11,-8,67*
COc1ccc(-c2nc(CC(=O)Nc3cccc(S(=O)(=O)NC4=NCCC4)c3)cs2)cc1,·,·,·,-8,·
CCOc1ccc(S(=O)(=O)N(C(=O)c2ccco2)c2cc3sc(=O)oc3c3ccccc23)cc1,0,99*,64,44,3
COc1cc(NC2CCCCC2O)c2nc(-c3ccc(Cl)cc3)ccc2c1 (stereo not drawn),2,80*,?,47,-94
O=C(CNC(=O)c1ccc(C(F)(F)F)cc1)NC1CC1,-1,-2,-6,6,·
COc1ccc(-n2c(SC(C)C(=O)Nc3ncc(Cl)cc3Cl)nc3ccccc32)cc1 (stereo not drawn),-1,-4,59,·,77*
CCCCNC(=O)CCc1nc2cccnc2n1Cc1ccccc1,0,-6,-5,5,6
C=CCn1c2ccccc2c(=O)c2cc(C#Cc3ccccn3)ccc21,-9,8,76*,-28,·
COc1cc(OC)cc(-c2sc3ccc(OC)cc3c2C#CCO)c1,0,-5,102*,8,·
CC(=O)NC(Cc1ccc(F)cc1)C(=O)NC1CCN(C(=O)NCc2ccccc2)CC1 (stereo not drawn),0,-7,-7,7,-1
Cc1ccccc1NC(=S)Nc1cccc2cnccc12,1,129*,13,5,23
SMILES,A1 inh,Beta apoptosis,CSC inhib,Mdm2 MdmX PPI,aSyn UTR inh
O=C(Nc1nc2ccccc2n1CCN1CCOCC1)c1ccccc1,-1,2,-9,3,-6
N#Cc1nc(-c2ccc(OCc3ccccc3)cc2)oc1NCCCn1ccnc1,0,18,88*,35,14
Clc1ccc(CSc2nnc(-c3cccnc3)n2Cc2ccco2)c(Cl)c1,0,-12,86*,-16,5
C=CCn1c(COc2ccc(Cl)cc2)nnc1SCC(=O)N/N=C/c1cccc(O)c1,2,-6,51,8,17
O=C(CS(=O)(=O)Cc1ccccc1)Nc1nc2c(s1)CCCC2,1,3,-2,19,-12
CC1CCc2nc(NC(=O)c3ccco3)sc2C1 (stereo not drawn),1,14,1,18,88*
c1ccc2cc(C3CCCCC3)ncc2c1,-2,4,3,-2,·
Cc1cccc(Nc2nc3c(S(=O)(=O)c4ccccc4)nnn3c3ccccc23)c1,7.4*,9,-6,34,33
CCN(CC)C(=O)[C@H]1C[C@H](CC(=O)NCCN2CCOCC2)C(=O)N2CCc3c([nH]c4cc(-c5ccco5)ccc34)[C@]12C,·,·,·,5,·
CC(C)Oc1ccc(S(=O)(=O)N2CCCCC2)cc1NC(=O)CN1C(=O)NC(C)(C2CC2)C1=O (stereo not drawn),0,7,·,-6,·
C=C1CCN([C@@H](CC(C)C)C(=O)Nc2ccc(OC)cc2)S(=O)(=O)c2ccccc21,0,2,-7,29,2
Cc1ccc(NC(=O)COc2ccccc2C(N)=O)cc1S(=O)(=O)N1CCCCCC1,·,·,·,5,·
Cc1ccc(NC(=O)c2ccc(=O)[nH]n2)cc1S(=O)(=O)Nc1ccccc1Cl,1,4,9,8,·
OC(CNC1CCCCC1)COCCOc1ccc(Br)cc1 (stereo not drawn),0,106*,58,30,-10
COc1ccc(NC(=O)NNC(=O)C(C)Oc2ccc3ccccc3c2)cc1 (stereo not drawn),1,0,-12,-15,-4
CS(=O)(=O)Nc1cccc2cccnc12,1,4,-10,31,·
COc1cc(/C=C2/C(=N)N3C=CSC3=NC2=O)ccc1OCCCOc1cc(C)ccc1C,8.5*,13,28,4,-44
CCCc1n[nH]c2c1/C(=N/O)CC(c1ccccc1)C2 (stereo not drawn),-2,3,23,1,69*
O=C(C(Sc1ccccc1)c1ccccc1)N1CCN(c2ccccc2F)CC1 (stereo not drawn),1,90*,·,-6,-1
Nc1c(C(=O)c2ccccc2)sc2nsc(SCCN3CCCC3)c12,-1,-10,89*,19,-87
CC1(c2ccc3ccccc3c2)NC(=O)N(CC(=O)N2CCCC(C(F)(F)F)C2)C1=O (stereo not drawn),0,-6,·,-20,·
O=C(CCCN1C(=O)/C(=C/c2ccc3c(c2)OCO3)SC1=S)Nc1cccc(C(=O)O)c1,-9,3,-12,43,73*
Cc1ccc(OCCn2c(=S)[nH]c3ccccc32)c(C(C)C)c1,0,9,101*,8,10
O=C(N/N=C(\c1ccccc1)c1ccccn1)c1ccccc1Cl,0,94*,25,40,68*
COc1cc(N)c(Cl)cc1C(=O)OCC(=O)NCC1CCCCC1,-1,-4,-3,-3,·
SMILES,A1 inh,Beta apoptosis,CSC inhib,Mdm2 MdmX PPI,aSyn UTR inh
C#CCOCCOCCOCCNc1nc(N2CCN(C(=O)CCCCCCCCCCNC(=O)[C@@H](CCSC)n3cc(CCO)nn3)CC2)nc(N2CCN(C(=O)CCCCCCCCCCNC(=O)[C@H]([C@@H](C)CC)n3cc(CCCCN=C(N)N)nn3)CC2)n1,1,37,-18,5,·
O=C(Nc1cc(S(=O)(=O)N2CCOCC2)ccc1N1CCCCC1)c1ccccc1Br,0,0,-15,-14,·
O=C(N/N=C/c1coc2ccc(Cl)cc2c1=O)c1cc(O)cc(O)c1,1,-14,-4,46,-4
CN(C)S(=O)(=O)NC(=O)C1=C(N2CCCC2)COC1=O,-2,-8,·,-10,·
CNC(=O)Cn1nc(-c2ccc(Cl)cc2)c2ccccc2c1=O,0,-3,-11,3,-18
CCc1nnc(SCC(=O)Nc2ccc(F)cc2)o1,0,-5,-20,-1,-11
